{
  "source": "PubChem BioAssay (NCATS)",
  "note": "Results filed as inconclusive are left out. The source made the active and inactive calls. Calls follow the shape of the dose curve; as a rule, active = well fitted curve in either direction with a large enough effect (not every such curve was filed as active); inconclusive = small, poorly fitted or top-dose-only effect, or another doubt; inactive = flat fitted curve, though single readings scatter. % is scaled to controls: 0 for no effect and ±100 for the full control effect; potency is read from the fitted curve at half-maximal effect.",
  "data": [
    {"biological_target": "Mitogen-activated protein kinase 10 (Mus musculus) (UniProt Q61831)", "assay": "JNK3 AlphaScreen Assay (AID 530);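 also: kinase came from lysate of stimulated human HepG2 cells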", "details": "JNK3 lysate, c-Jun phosphorylation; series mostly up to 57.1 µM; activity change, negative = inhibition: at the top concentration", "excerpt": "NIH Chemical Genomics Center [NCGC]\nNIH Molecular Libraries Screening Centers Network [MLSCN]\nThe c-jun N-terminal kinase (JNK) family are serine/threonine protein kinases that phosphorylate c-jun, a component of the transcription factor […] (AP-1). JNK kinases are members of the mitogen-activated protein kinase family including the extracellular regulated kinases and p38 kinases. Three JNK genes (JNK 1, 2, and 3) have been identified in humans so far. JNK1 and JNK2 have a broad distribution and JNK3 is primarily found in neuronal tissues and cardiac myocytes.\nJNK3 has been under consideration as a target for the treatment of neurodegenerative disorders. […] JNK pathway is also involved in pathological process in a mouse model of Parkinson's disease (Xia et al., 2001).\nGiven these potential tissue distributions and links to neuroprotection, JNK3 inhibitors should provide useful investigational tools to study the role of this kinase in several diseases including, arthritis, stroke, myocardial infarction, ischemic injury and Parkinson's disease.\nA homogeneous AlphaScreen is developed to measure the activity of JNK3. AlphaScreen is a two bead-based proximity-dependent chemical energy transfer luminescent assay platform. The phosphorylation of a biotinylated c-jun substrate by JNK3 can be detected with an antibody raised against phosphorylated c-jun. This process brings streptavidin donor beads and Protein-A acceptor beads to within a proximity range of <200 nm, and subsequently lead a chemical luminescent reaction upon exciting donor beads with 680 nm laser excitation light. Inhibition of JNK3 activity by small molecules and subsequent decrease in the antibody binding to biotinylated c-jun could attenuate or abolish this chemical luminescent reaction.\nYang DD, Kuan CY, Whitmarsh AJ, Rincon M, Zheng TS, Davis RJ, Rakic P and Flavell RA (1997) Absence of excitotoxicity-induced apoptosis in the hippocampus of mice lacking the Jnk3 gene. Nature 389:865-870. [PMID: 9349820]\nHerdegen T, Claret FX, Kallunki T, Martin-Villalba A, Winter C, Hunter T, and Karin M (1998) Lasting N-terminal phosphorylation of c-Jun and activation of c-Jun N-terminal kinases after neuronal injury. J.Neurosci. 18:5124-5135. [PMID: 9651196]\nXia XG, Harding T, Weller M, Bieneman A, Uney JB and Schulz JB (2001) Gene transfer of the JNK interacting protein-1 protects dopaminergic neurons in the MPTP model of Parkinson's disease. Proc.Natl.Acad.Sci.U.S.A. 98:10433-10438.\nNCGC Assay Protocol Summary:\nGST-cJun (1-79) (Stratagene, La Jolla CA, #205145) was biotnylated by PerkinElmer (PerkinElmer-BioSignalInc. Montreal, Canada) and was detectable by the streptavidin Donor beads. Anti-(phospho)cJun (Ser73) antibody was from UpState (Charlottesvilles, VA, #06-659). JNK3-containing lysates were generated from HepG2 cells and pre-activated by interleukin1-beta and tumor necrosis factor alpha. All reagents were stored at -20 C before using. Phosphorylated biotinylated-GST-cJun was recognized by Anti-(phospho)cJun (Ser73) antibody and this process brings acceptor and donor beads together. Therefore JNK3 phosphorylation of cJun can be measured by Alpha reading by EnVision (PerkinElmer, Boston, MA).\nThe composition of kinase buffer was (in mM) 20 tris- HCl (pH 7.6) 10 MgCl2, 1 DTT, and 0.1 Na3VO4 and 0.01% Tween-20. Beads were diluted in detection buffer containing (in mM) 20 tris-HCl (pH 7.7), 20 NaCl and 80 EDTA and 0.3% BSA. The assay was performed at room temperature. All compounds were screened as titrations from 0.6 nM to 46 uM final concentration. The assay was performed in 1536-well format (white solid bottom and untreated) as follows:\nSequence,Parameter,Value,Description\n1,Reagent,3 uL,Biotin-GST-cJun, Anti-(phospho)cJun and pre-activated JNK3-containing lysates\n2,Compound,23 nL,Final concentration was 0.6nM to 46uM\n3,Time,15 minutes,Room Temperature\n4,Reagent,1 uL,ATP final concentration 10uM\n6,Reagent,0.5 uL,2ng/well bead mixture\n[…]", "values": [
      {"smiles": "CCc1c2c(nc3cccc(C(C)C)c13)-c1cccc(=O)n1C2", "activity change, negative = inhibition": "7.44% (inactive)"},
      {"smiles": "C[C@@]1(C(NC(=O)c2ccc(-c3ccccc3)cc2)c2ccc(Cl)cc2)C[C@H]1C1CCCCC1", "note": "(stereo not given in full)", "activity change, negative = inhibition": "1.24% (inactive)"},
      {"smiles": "C[C@@H]1C(=O)O[C@H]2[C@@H](O)[C@@]34[C@H]5C[C@H](C(C)(C)C)[C@@]36[C@H](OC(=O)[C@@H]6O)O[C@@]4(C(=O)O5)[C@@]12O", "activity change, negative = inhibition": "15.9% (inactive)"},
      {"smiles": "COc1ccccc1-c1oc2ccccc2c(=O)c1OC", "activity change, negative = inhibition": "-15.7% (inactive)"},
      {"smiles": "c1ccc2c(c1)-c1cccc3c1c-2cc1ccccc13", "Potency": "2.51 µM [activator] (active)"},
      {"smiles": "CCCC/C=C/C(NC(=O)C(C)(C)C)c1ccccc1", "note": "(stereo not given)", "activity change, negative = inhibition": "3.6% (inactive)"},
      {"smiles": "O=c1c2ccccc2oc2cc(O)c([C@@H]3COC[C@@H](CO)[C@@H](O)[C@@H](O)[C@H]3O)c(O)c12", "activity change, negative = inhibition": "-24.2% (inactive)"},
      {"smiles": "C=C[C@@](C)(O)CC[C@H]1[C@]2(C)CCCC(C)(C)[C@H]2CC[C@]1(C)O", "activity change, negative = inhibition": "-5.42% (inactive)"},
      {"smiles": "COc1ccc2oc(-c3ccccc3)c(OC)c(=O)c2c1", "activity change, negative = inhibition": "12.2% (inactive)"},
      {"smiles": "CCc1cccc2nc3c(c([Si](C)(C)C)c12)Cn1c-3cccc1=O", "activity change, negative = inhibition": "23.5% (inactive)"},
      {"smiles": "CN[C@@H]1[C@H](O)[C@H](NC)[C@@H]2O[C@]3(O)C(=O)C[C@@H](C)O[C@H]3O[C@@H]2[C@H]1O", "activity change, negative = inhibition": "14.6% (inactive)"},
      {"smiles": "CC(=O)OC[C@@H]1O[C@@H](Oc2cc(OC(C)=O)c3c(=O)cc(-c4ccc(OC(C)=O)c(OC(C)=O)c4)oc3c2)[C@H](OC(C)=O)[C@H](OC(C)=O)[C@@H]1OC(C)=O", "activity change, negative = inhibition": "-17.1% (inactive)"},
      {"smiles": "CCC[C@H]1C[C@H](C(=O)N[C@@H]([C@H]2O[C@@H](SC)[C@@H](O)[C@@H](O)[C@@H]2O)[C@H](C)Cl)N(C)C1", "activity change, negative = inhibition": "1.08% [at 25.6 µM] (inactive)"},
      {"smiles": "CCCC/C=C/C(NC(=O)c1cccs1)c1ccccc1", "note": "(stereo not given)", "activity change, negative = inhibition": "10.7% (inactive)"},
      {"smiles": "CCCc1cc2c(n1Cc1ccc(OC)cc1)C(C)C1CN(C(=O)c3ccccc3)C(C)(C(=O)OC)C21", "note": "(stereo not given)", "activity change, negative = inhibition": "-10.1% (inactive)"},
      {"smiles": "O=C1C[C@H](c2ccccc2)Oc2cc(O)cc(O)c21", "activity change, negative = inhibition": "-25.8% (inactive)"},
      {"smiles": "CCC/C=C(\\CCC)C(NC(=O)c1ccc(-c2ccccc2)cc1)c1ccc(C(=O)OC)cc1", "note": "(stereo not given)", "activity change, negative = inhibition": "1.65% (inactive)"},
      {"smiles": "CC(C)[C@@H](CC(=O)N[C@@H]1CCCC[C@H]1C(=O)N[C@H](CC(=O)N[C@@H](CCC(=O)O)CC(=O)O)Cc1ccccc1)NC(=O)C[C@H](Cc1ccccc1)NC(=O)[C@@H]1CCCC[C@H]1N", "activity change, negative = inhibition": "7.59% (inactive)"},
      {"smiles": "CSc1ccc2c(c1)N(CC[C@H]1CCCCN1C)c1ccccc1S2", "Potency": "inactive"},
      {"smiles": "CC(C)[C@@H](CC(=O)N[C@@H]1CCCC[C@H]1C(=O)N[C@H](CC(=O)N[C@@H](CCC(=O)O)CC(=O)O)Cc1c[nH]c2ccccc12)NC(=O)C[C@H](Cc1ccccc1)NC(=O)[C@@H]1CNCC[C@H]1N", "activity change, negative = inhibition": "14.4% (inactive)"},
      {"smiles": "C[C@@H](C(=O)Nc1ccc2ccccc2c1)[C@@H]1C[C@@]1(C)[C@@H](NC(=O)c1ccncc1Cl)c1ccccc1", "activity change, negative = inhibition": "0.37% (inactive)"},
      {"smiles": "C=C1C(=O)C=C2CN(C(=O)c3ccccc3)[C@@](Cc3ccc(F)cc3)(C(=O)OC)[C@@H]12", "activity change, negative = inhibition": "-9.34% (inactive)"},
      {"smiles": "CC(C)C[C@@H](CC(=O)N[C@@H](CCC(=O)O)CC(=O)O)NC(=O)[C@@H]1CCCC[C@H]1NC(=O)C[C@H](CCCN)NC(=O)C[C@H](Cc1c[nH]c2ccccc12)NC(=O)[C@@H]1CNCC[C@H]1N", "activity change, negative = inhibition": "-5.45% (inactive)"},
      {"smiles": "NC(=S)c1ccc[n+]([C@@H]2O[C@@H](COP(=O)([O-])OP(=O)(O)OC[C@@H]3O[C@@H](n4cnc5c(N)ncnc54)[C@@H](OP(=O)(O)O)[C@H]3O)[C@@H](O)[C@H]2O)c1", "activity change, negative = inhibition": "10.7% (inactive)"},
      {"smiles": "CCCc1c(OCCCOc2ccc(OCC(=O)O)cc2)ccc(CC=O)c1O", "activity change, negative = inhibition": "-25.2% (inactive)"},
      {"smiles": "CC(C)[C@@H](CC(=O)N[C@@H]1CCCC[C@H]1C(=O)N[C@H](CC(=O)N[C@@H](CCC(=O)O)CC(=O)O)Cc1ccccc1)NC(=O)C[C@H](Cc1ccccc1)NC(=O)[C@@H]1CNCC[C@H]1N", "activity change, negative = inhibition": "-15.7% (inactive)"},
      {"smiles": "COC(=O)[C@H]1C[C@@H]1[C@H](NC(=O)Oc1ccc(F)cc1)c1ccccc1", "activity change, negative = inhibition": "3.52% (inactive)"},
      {"smiles": "CCCC[C@@H]1C[C@H]1C(NC(=O)c1ccc(-c2ccccc2)cc1)c1ccc(-c2ccccc2)cc1", "note": "(stereo not given in full)", "activity change, negative = inhibition": "3.05% (inactive)"},
      {"smiles": "COc1cc2nc(N3CC=[N+](C(=O)c4ccco4)CC3)nc(N)c2cc1OC", "activity change, negative = inhibition": "6.27% (inactive)"},
      {"smiles": "CC(C)[C@@H](CC(=O)N[C@@H]1CCNC[C@H]1C(=O)N[C@H](CC(=O)N[C@@H](CCC(=O)O)CC(=O)O)Cc1c[nH]c2ccccc12)NC(=O)C[C@H](Cc1ccccc1)NC(=O)[C@@H]1CNCC[C@H]1N", "activity change, negative = inhibition": "20.7% (inactive)"},
      {"smiles": "CC1=C(\\C=C/C(C)=C/C=C\\C(C)=C\\CO)C(C)(C)CCC1", "activity change, negative = inhibition": "-26.6% (inactive)"},
      {"smiles": "Cc1cc(C(C)(C)CC(C)(C)C)ccc1OCCOCC[N+](C)(C)Cc1ccccc1", "activity change, negative = inhibition": "-4.64% [at 25.6 µM] (inactive)"},
      {"smiles": "FC(F)(F)c1cc(CO[C@@H]2CCCN[C@H]2c2ccccc2)cc(C(F)(F)F)c1", "activity change, negative = inhibition": "-22.7% (inactive)"},
      {"smiles": "C[C@@]1(C(NC(=O)c2ccccc2)c2ccc(-c3ccccc3)cc2)C[C@H]1C1CCCCC1", "note": "(stereo not given in full)", "activity change, negative = inhibition": "0.524% (inactive)"},
      {"smiles": "O=C1C=CC2=C3c4cc(O)c(O)cc4C[C@@]3(O)COC2=C1O", "Potency": "0.501 µM (active)"},
      {"smiles": "CC(=O)[C@H]1[C@H]2[C@H](C(=O)[C@@H]3OC[C@H]2O3)[C@@H]2c3ccccc3C=CN12", "activity change, negative = inhibition": "-8.21% (inactive)"},
      {"smiles": "CN(C)CCCO[C@H]1[C@H]([C@H](O)CO)O[C@H]2OC(C)(C)O[C@@H]21", "activity change, negative = inhibition": "-11.9% (inactive)"},
      {"smiles": "Nc1ccccc1C#Cc1ccccc1", "activity change, negative = inhibition": "24.1% (inactive)"},
      {"smiles": "O=C(/C=C\\c1ccc(O)c(O)c1)O[C@H]1C[C@@](O)(C(=O)O)C[C@H](O)[C@@H]1O", "activity change, negative = inhibition": "-61.5% (inactive)"},
      {"smiles": "COC(=O)[C@@H]1C[C@H]1[C@@H](NC(=O)c1ccccc1)c1ccccc1", "activity change, negative = inhibition": "1.62% (inactive)"}
    ]}
  ]
}
